PubChem BioAssay (NCI)
This is part of a sample that, as a whole, favours compounds with a hit. Of some 79,000 tested, about 15% had one in any assay. Activity calls are given as the source filed them. Rule as the data show it: active = growth inhibition above about 70%; inactive = the rest.

How the values were obtained:
[1] = NCI Yeast Anticancer Drug Screen. Data for the mlh1 strain (AID 171);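 also: 0% = growth of vehicle-treated control cultures of the same strain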; conditions: S. cerevisiae mlh1 strain growth inhibition, stronger effect = higher value
Outline: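 Vehicle-normalised growth inhibition of a repair- or checkpoint-altered yeast strain following compound treatment.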

[2] = NCI Yeast Anticancer Drug Screen. Data for the sgs1 strain (AID 173);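 also: 0% = growth of vehicle-only control cultures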; conditions: S. cerevisiae sgs1 mutant, stronger effect = higher value
Outline: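 Screen format: yeast with repair or checkpoint alterations, compound exposure, growth read relative to vehicle.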

[3] = NCI Yeast Anticancer Drug Screen. Data for the mlh1 rad18 strain (AID 175); conditions: S. cerevisiae mlh1 rad18 strain growth inhibition, stronger effect = higher value
Outline: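 Vehicle-treated cultures served as the reference for growth inhibition in a yeast strain carrying DNA damage repair alterations exposed to each compound.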

[4] = NCI Yeast Anticancer Drug Screen. Data for the rad18 strain (AID 177); conditions: S. cerevisiae rad18 mutant growth inhibition, stronger effect = higher value
Outline: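 Test articles were incubated with altered yeast defective in DNA damage repair. Results are given as inhibition of growth versus vehicle.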

[5] = NCI Yeast Anticancer Drug Screen. Data for the wt1 strain (AID 149);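 also: 0% = growth of vehicle-treated wt1 cultures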; conditions: S. cerevisiae wt1 strain (SPY 50644) growth inhibition, stronger effect = higher value
Outline: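 Growth inhibition read against vehicle controls after compound exposure of the wt1 yeast strain.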

[6] = NCI Yeast Anticancer Drug Screen. Data for the rad50EPP+ strain (AID 151);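 also: 0% = growth of vehicle-treated control cultures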; conditions: S. cerevisiae rad50 mutant strain, stronger effect = higher value
Outline: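 In this screen, rad50EPP+ yeast were exposed to compounds. Growth inhibition was scored against vehicle-treated controls.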

[7] = NCI Yeast Anticancer Drug Screen. Data for the mgt1 strain (AID 153); conditions: S. cerevisiae mgt1 mutant growth inhibition, stronger effect = higher value
Outline: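 mgt1 strain exposed; growth vs vehicle control recorded as inhibition.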

[8] = NCI Yeast Anticancer Drug Screen. Data for the rad50 strain (AID 155);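 also: 0% = growth of vehicle-only cultures of the same strain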; conditions: S. cerevisiae rad50 strain growth inhibition, stronger effect = higher value
Outline: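 Readout: growth inhibition relative to vehicle-treated cultures. Compound exposure was carried out in a genetically defined yeast strain deficient in DNA damage repair.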

[9] = NCI Yeast Anticancer Drug Screen. Data for the mec2-1 strain (AID 157); conditions: S. cerevisiae mec2-1 strain, stronger effect = higher value
Outline: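 Vehicle-treated cultures served as reference for growth inhibition of compound-exposed mec2-1 yeast.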

[10] = NCI Yeast Anticancer Drug Screen. Data for the rad14 strain (AID 159);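 also: 0% = growth of vehicle-treated control cultures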; conditions: S. cerevisiae rad14 strain growth inhibition, stronger effect = higher value
Outline: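 Growth inhibition vs vehicle controls; genetically altered yeast strain (DNA damage repair defect) treated with test compounds.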

[11] = NCI Yeast Anticancer Drug Screen. Data for the sgs1 mgt1 strain (AID 161);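 also: 0% = growth of cultures given vehicle only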; conditions: S. cerevisiae sgs1 mgt1 strain, stronger effect = higher value
Outline: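 Read-out: growth inhibition vs vehicle controls. Cells: mutant yeast strain deficient in DNA damage repair.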

[12] = NCI Yeast Anticancer Drug Screen. Data for the CLN2oe strain (AID 163);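 also: 0% = growth of vehicle-only control cultures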; conditions: S. cerevisiae CLN2oe strain, stronger effect = higher value
Outline: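 Inhibition relative to vehicle-treated yeast is reported. Cells: strain with genetic alteration in cell-cycle control, grown with compound.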

[13] = NCI Yeast Anticancer Drug Screen. Data for the cln2 rad14 strain (AID 165);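 also: 0% = growth equal to vehicle treated cultures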; conditions: S. cerevisiae cln2 rad14 strain, stronger effect = higher value
Outline: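 Each compound was tested on cln2 rad14 yeast. Inhibition of growth was calculated against vehicle-exposed controls.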

[14] = NCI Yeast Anticancer Drug Screen. Data for the bub3 strain (AID 167); conditions: S. cerevisiae bub3 mutant strain, stronger effect = higher value
Outline: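 Readout: yeast growth inhibition, expressed relative to vehicle-only wells. The test organism is a mutant strain from a panel with lesions in DNA repair or checkpoint genes.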

[15] = NCI Yeast Anticancer Drug Screen. Data for the wt2 strain (AID 169);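 also: 0% = growth of vehicle-treated yeast cultures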; conditions: S. cerevisiae wt2 strain growth inhibition, stronger effect = higher value
Outline: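 Inhibition of yeast growth was determined after compound treatment, normalised to controls receiving only vehicle.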

[16] = at 5.0 µM (retest, dose inferred, filed as 0.5)
[17] = at 50.0 µM (retest, dose inferred, filed as 5.0)

Measured: growth inhibition

COc1cc(NCCCCCNC(C)C)c2ncccc2c1Cl
inactive: [1]; at 1.2 µM -1% | [1]; at 3.7 µM -1% | [1]; at 11.0 µM 1% | [1]; at 33.0 µM 7% | [1]; at 100.0 µM 15% | [2]; at 1.2 µM -1% | [2]; at 3.7 µM -2% | [2]; at 11.0 µM 3% | [2]; at 33.0 µM 13% | [2]; at 100.0 µM 23% | [3]; [16] 5% | [3]; [17] 38% | [3]; at 50.0 µM 56.8% | [4]; at 1.2 µM -1% | [4]; at 3.7 µM -4% | [4]; at 11.0 µM -1% | [4]; at 33.0 µM 5% | [4]; at 100.0 µM 13%

CCc1nc2ccc(N=Nc3c(O)ccc4ccccc34)cc2[nH]1
inactive: [5]; at 1.2 µM 14% | [5]; at 3.7 µM 10% | [5]; at 11.0 µM 19% | [5]; at 33.0 µM 30% | [6]; at 1.2 µM -5% | [6]; at 3.7 µM 4% | [6]; at 11.0 µM 23% | [6]; at 33.0 µM 63% | [7]; at 1.2 µM 0% | [7]; at 3.7 µM -10% | [7]; at 11.0 µM -6% | [7]; at 33.0 µM -2% | [8]; at 1.2 µM 6% | [8]; at 3.7 µM 6% | [8]; [16] -23% | [8]; at 11.0 µM 8% | [8]; at 33.0 µM 34% | [8]; [17] 25% | [9]; at 1.2 µM 0% | [9]; at 3.7 µM 7% | [9]; [16] -49% | [9]; at 11.0 µM 10% | [9]; at 33.0 µM 21% | [9]; [17] 65% | [10]; at 1.2 µM -15% | [10]; at 3.7 µM -29% | [10]; at 11.0 µM -20% | [10]; at 33.0 µM 32% | [11]; [16] -4% | [11]; [17] 21% | [12]; at 1.2 µM 2% | [12]; at 3.7 µM 1% | [12]; at 11.0 µM -5% | [12]; at 33.0 µM 9% | [13]; [16] 9% | [13]; [17] 41% | [14]; at 1.2 µM -3% | [14]; at 3.7 µM -11% | [14]; [16] -9% | [14]; at 11.0 µM -18% | [14]; at 33.0 µM 13% | [15]; at 1.2 µM -13% | [15]; at 3.7 µM 12% | [15]; at 11.0 µM -5% | [15]; at 33.0 µM 12% | [1]; at 1.2 µM -15% | [1]; at 3.7 µM -10% | [1]; at 11.0 µM -18% | [1]; at 33.0 µM 17% | [2]; at 1.2 µM 1% | [2]; at 3.7 µM 17% | [2]; at 11.0 µM 24% | [2]; at 33.0 µM 57% | [3]; [16] -22% | [3]; [17] 46% | [4]; at 1.2 µM -8% | [4]; at 3.7 µM -10% | [4]; at 11.0 µM 1% | [4]; at 33.0 µM 21%
active: [5]; at 100.0 µM 96% | [6]; at 100.0 µM 93% | [7]; at 100.0 µM 96% | [8]; at 50.0 µM 89% | [8]; at 100.0 µM 95% | [9]; at 50.0 µM 93.2% | [9]; at 100.0 µM 93% | [10]; at 100.0 µM 93% | [11]; at 50.0 µM 92.5% | [12]; at 100.0 µM 95% | [13]; at 50.0 µM 91.9% | [14]; [17] 92% | [14]; at 50.0 µM 92.2% | [14]; at 100.0 µM 95% | [15]; at 100.0 µM 96% | [1]; at 100.0 µM 95% | [2]; at 100.0 µM 95% | [3]; at 50.0 µM 90.1% | [4]; at 100.0 µM 95%

O=[N+]([O-])C(=C(NCc1ccccc1)NCc1ccccc1)C(Cl)=C(Cl)Cl
active: [6]; at 33.0 µM 83% | [6]; at 100.0 µM 85% | [15]; at 100.0 µM 70% | [1]; at 100.0 µM 85% | [2]; at 100.0 µM 83% | [3]; [17] 83% | [3]; at 50.0 µM 81.5% | [4]; at 100.0 µM 85%
inactive: [5]; at 1.2 µM 1% | [5]; at 3.7 µM 2% | [5]; at 11.0 µM 7% | [5]; at 33.0 µM 10% | [5]; at 100.0 µM 41% | [6]; at 1.2 µM 3% | [6]; at 3.7 µM 18% | [6]; at 11.0 µM 56% | [7]; at 1.2 µM -2% | [7]; at 3.7 µM 3% | [7]; at 11.0 µM 5% | [7]; at 33.0 µM 29% | [7]; at 100.0 µM 62% | [8]; at 1.2 µM 1% | [8]; at 3.7 µM 1% | [8]; [16] -8% | [8]; at 11.0 µM 6% | [8]; at 33.0 µM 13% | [8]; [17] 57% | [8]; at 50.0 µM 26.6% | [8]; at 100.0 µM 52% | [9]; at 1.2 µM -1% | [9]; at 3.7 µM 0% | [9]; [16] -7% | [9]; at 11.0 µM 4% | [9]; at 33.0 µM 14% | [9]; [17] 24% | [9]; at 50.0 µM 23.6% | [9]; at 100.0 µM 54% | [10]; at 1.2 µM -4% | [10]; at 3.7 µM -3% | [10]; at 11.0 µM 1% | [10]; at 33.0 µM 11% | [10]; at 100.0 µM 56% | [11]; [16] 2% | [11]; [17] 45% | [11]; at 50.0 µM 66% | [12]; at 1.2 µM -5% | [12]; at 3.7 µM -3% | [12]; at 11.0 µM 6% | [12]; at 33.0 µM 14% | [12]; at 100.0 µM 62% | [13]; [16] 40% | [13]; [17] 55% | [13]; at 50.0 µM 64.2% | [14]; at 1.2 µM -5% | [14]; at 3.7 µM -9% | [14]; [16] 0% | [14]; at 11.0 µM 0% | [14]; at 33.0 µM 5% | [14]; [17] 42% | [14]; at 50.0 µM 33% | [14]; at 100.0 µM 49% | [15]; at 1.2 µM 1% | [15]; at 3.7 µM 2% | [15]; at 11.0 µM 9% | [15]; at 33.0 µM 19% | [1]; at 1.2 µM 4% | [1]; at 3.7 µM 1% | [1]; at 11.0 µM 9% | [1]; at 33.0 µM 25% | [2]; at 1.2 µM 1% | [2]; at 3.7 µM 7% | [2]; at 11.0 µM 15% | [2]; at 33.0 µM 39% | [3]; [16] 12% | [4]; at 1.2 µM -1% | [4]; at 3.7 µM 1% | [4]; at 11.0 µM 5% | [4]; at 33.0 µM 20%
